# Screens from PubChem BioAssay.
# Vif-APOBEC3G blk: inhibitors of Vif-APOBEC3G interaction | Q9HC16 | HeLa A3G-eYFP + Vif (tagged APOBEC3G with the HIV-1 protein that degrades it), YFP fluorescence, overnight | Potency, µM (series often up to 46.1 µM), hits mostly inhibitors | actives 0.076% (n = 410,000) | AID 602310; also: nearly all actives have a fitted effect of over 60% in size
# Target sequence (Q9HC16 whole entry, looked up): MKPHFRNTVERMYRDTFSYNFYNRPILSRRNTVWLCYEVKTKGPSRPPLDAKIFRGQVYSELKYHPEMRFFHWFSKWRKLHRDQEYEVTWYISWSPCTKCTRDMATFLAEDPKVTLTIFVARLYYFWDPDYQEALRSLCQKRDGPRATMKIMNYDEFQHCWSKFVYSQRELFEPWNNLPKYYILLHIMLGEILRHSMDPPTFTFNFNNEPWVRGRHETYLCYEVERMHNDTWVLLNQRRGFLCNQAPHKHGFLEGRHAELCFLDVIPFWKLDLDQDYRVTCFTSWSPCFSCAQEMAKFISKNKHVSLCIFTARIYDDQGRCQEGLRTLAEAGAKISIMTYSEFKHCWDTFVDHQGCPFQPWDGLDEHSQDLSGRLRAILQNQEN
#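 Read-out is eYFP fluorescence (Ex 488/Em 500-530) from Vif-expressing HeLa A3G-eYFP cells; more signal means A3G escaped Vif-mediated degradation. Cells plated overnight, compound pinned in, incubated overnight at 37 deg C.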
# Glioma ERSR ind: inducers of ER stress response in human glioma cells; Potency, µM, actives largely listed as activators; actives 0.02% (n = 420,000); U87-MG GRP78 promoter luciferase reporter, 16 h; also: series mostly up to about 76 µM; nearly all actives have a fitted effect of over 35% in size
#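 Stably transfected U87-MG glioma cells carrying a GRP78-based luciferase sensor; 16 h compound incubation. Luminescence end-point read 10 min after Bright-Glo addition at room temperature.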
# Vif-A3F inh: Vif-A3F binding inhibition; HeLa A3F-eYFP + Vif (tagged APOBEC3F with the HIV-1 protein that degrades it), YFP fluorescence increase; Potency, µM (top dose mostly 46.1 µM); actives 0.2% (n = 390,000); AID 602313; also: nearly all actives have a fitted effect of over 65% in size
#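 HeLa cells stably expressing Vif plus C-terminally eYFP-tagged A3F were seeded, incubated overnight at 37 deg C, dosed with compound, incubated overnight again at 37 deg C. Yellow fluorescence (Ex 488/Em 500-530) reported blocked Vif-mediated A3F-eYFP degradation.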
# PINK1 expr mod: changes PINK1 expression; actives 0.2% (n = 410,000); Potency, µM (series often up to 76.6 µM), most hits filed as activators; AID 624263; PINK1 immunofluorescence, high-content cytometry, 24 h; active = well fitted activation curve with a large enough effect; inconclusive = small, poorly fitted or top-dose-only effect; cell line not stated here; also: nearly all actives have a fitted effect of over 65% in size
#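 Fluorescence from anti-PINK1 antibody, together with nuclear and cell stains, was scanned on a laser-scanning cytometer. Before staining, stable-line cells were incubated 24 hours with compounds at 5 concentrations; primary antibody 12 h at 10 degrees C.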
# Abeta yeast res: A-beta toxicity reversal in yeast; Potency, µM (titrated, usually from 46.1 µM), most hits filed as activators; yeast expressing A-beta42, growth rescue, OD600, 48 h; response scale: 0% DMSO, 100% iron-clioquinol control; actives 0.063% (n = 410,000); also: nearly all actives have a fitted effect of over 55% in size
#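 Yeast growth medium received pinned compounds, then yeast cells expressing toxic A-beta were added; plates incubated at 30 C for 48 hr. Growth read as absorbance at 600 nm, normalized to DMSO and equimolar FeCl3 plus clioquinol controls.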
# FUS yeast rescue: suppressors of FUS proteinopathy in yeast; actives 0.24% (n = 390,000); AID 1347120; Potency, µM (top dose mostly 76.6 µM), most hits filed as activators; S. cerevisiae FUS-expressing, growth rescue, OD600, 24 h; also: nearly all actives have a fitted effect of over 55% in size
#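 Restored growth of FUS-toxic S. cerevisiae, read as 600 nm absorbance after 24 h at 30C in galactose medium (starting OD 0.005). Controls CP55940 and DMSO.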
# A number is an active result; n = inactive; u = inconclusive; x = no result shown. The list is not random: actives were taken first. Their share in the collection is about 0.69%. Unless noted, calls follow the shape of the dose curve; as a rule, active = well fitted curve in the direction sought with a large enough effect; inconclusive = small, poorly fitted or top-dose-only effect, or another doubt; inactive = no such curve, though single readings can be large; an effect the other way counts as inactive or inconclusive.
SMILES,Vif-APOBEC3G blk,Glioma ERSR ind,Vif-A3F inh,PINK1 expr mod,Abeta yeast res,FUS yeast rescue
CCCCN(C(=O)CSc1nn(-c2ccc(F)cc2)c(=S)s1)c1c(N)n(CCCC)c(=O)[nH]c1=O,n,n,n,n,n,7.1µM
COc1cc(/C=C2\SC(=Nc3cccnc3)NC2=O)cc(OC)c1OC,u,n,25µM,n,n,n
CCC1C(=O)NCCN1Cc1ccc2c(c1)CN(Cc1cc(OC)ccc1OC)CCO2 (stereo not given),x,n,x,n,x,x
CCCCN1C(=O)/C(=C/C=C2/CC(C)(C)CN2C)SC1=S,3.5µM,n,u,n,n,n
Cc1ccc(NC(=S)Nc2cccnc2)c(S(=O)(=O)N2CCCCC2)c1,n,n,n,n,n,35µM
Cc1cc(N2CCCC2)ccc1/C=C1\NC(=S)N(C)C1=O,u,n,6.3µM,n,n,x
COC(=O)C(C)Oc1cc(OC(C)C(=O)OC)c2c(C)c(Cl)c(=O)oc2c1 (stereo not given),n,40µM,n,n,n,n
CCn1cc2nc(SCC(=O)Nc3cc(OC)cc(OC)c3)n(Cc3ccc(Cl)cc3)c(=O)c2n1,n,n,n,n,n,22µM
On1onc2c3cc(-c4ccccc4)nc3ccc21,3.55µM,n,u,n,n,x
O=C(Nc1cccc(C(F)(F)F)c1)c1cc(-c2ccco2)on1,n,n,n,n,n,n
O=c1[nH]c2ccc([N+](=O)[O-])cc2nc1/C=C(\O)c1ccccc1,n,n,u,28.2µM,n,n
COc1cccc(/C=C2\Oc3cc(OCC(=O)N4Cc5ccccc5C[C@H]4C(=O)O)ccc3C2=O)c1,n,n,n,n,n,28.2µM
CC(C)Sc1ncc(Cl)c(C(=O)N(Cc2ccc(F)cc2)C2CCS(=O)(=O)C2)n1 (stereo not given),n,n,n,n,n,n
O=c1[nH]c(/C=C/c2ccccc2F)nc2ccccc12,u,n,n,n,n,n
CC[N+](C)(C(=O)O)/C(=C\c1ccccc1)c1ccnc2ccccc12 (stereo not given),11µM,n,x,n,x,x
CNC(=O)c1[nH]nc2c1CCc1ccccc1-2,n,n,u,n,n,n
COc1cc(/C=C/C(=O)OCC(=O)Nc2cc(S(=O)(=O)N3CCCCC3)ccc2C)ccc1O,n,n,n,n,n,25µM
O=C(Nc1ccc(Cl)cc1)Nc1nnc(CSCc2ccccc2Cl)s1,n,n,n,39.8µM,n,n
COCc1c(C(=O)N2CCC(N3CCCCC3)CC2)cnn1-c1ncc(C)c(-c2cccs2)n1,x,n,x,n,x,x
COc1ccc2c(c1)CCc1cnc(-n3ncc(C(=O)N(C)CC4CCCN(C)C4)c3C)nc1-2 (stereo not given),x,n,x,n,x,x
O=C(Nc1cccc(Br)c1)c1ccccc1-c1ccccc1,n,n,n,u,u,n
CN1CCN(C(=O)c2cnn(-c3ccc(F)cc3F)c2C2CCN(C(=O)OC(C)(C)C)CC2)CC1,n,n,n,n,n,n
COc1cccc(C(=O)OCCN2C(=O)c3ccccc3C2=O)c1OC,n,n,n,n,n,n
CCN1C(=O)[C@H]2[C@@H](c3ccc(-c4ccc(Cl)c(Cl)c4)cc3)N3CCCC[C@@]3(C(=O)OC)[C@H]2C1=O,n,n,n,n,n,n
FC(F)(F)c1cnc(-c2cc3c(c(OCC4CCCO4)c2)OCCN(Cc2cccn2-c2nccs2)C3)c(Cl)c1 (stereo not given),x,n,x,n,x,x
SMILES,Vif-APOBEC3G blk,Glioma ERSR ind,Vif-A3F inh,PINK1 expr mod,Abeta yeast res,FUS yeast rescue
CC(NC(=O)c1cccnc1)c1nnc2n1CCN(Cc1ccc(F)cc1F)CC2 (stereo not given),x,n,x,n,x,x
Cc1cccc(NC(=O)N2CC=C(c3c[nH]c4ccccc34)CC2)c1C,u,n,11µM,n,n,n
O=C(Nc1cccc(F)c1)c1c(O)c2ccccc2[nH]c1=O,n,n,n,n,n,n
O=C(c1ccccc1)N1CCCCC(S(=O)(=O)c2ccc3ccccc3c2)C1=O (stereo not given),n,n,n,5µM,n,n
Cc1cc(C(=O)Nc2cccc(-c3nc(CNC(=O)c4cc5ccccc5[nH]4)c(C)o3)c2)c(C)o1,x,n,x,n,x,x
C#CCOCCOCCOCCNc1nc(N2CCN(C(=O)CCCCCCCCCCNC(=O)[C@H](CCCCN)n3cc(CCO)nn3)CC2)nc(N2CCN(C(=O)CCCCCCCCCCNC(=O)[C@@H]([C@H](C)O)n3cc(C)nn3)CC2)n1,n,n,n,n,n,u
O=C(Nc1cccc(C(F)(F)F)c1)c1sc(Cl)nc1C(F)(F)F,n,n,n,n,10µM,n
CCN1C(=O)[C@@H]2[C@@H](c3ccc(-c4ccc(OC)cc4)cc3)N3CCC[C@@]3(C(=O)OC)[C@@H]2C1=O,n,n,n,n,n,n
